In patent US20240200044, “EVOLUTION OF TALENS” (President and Fellows of Harvard College, published 2024):

Target: CBX8-directed TALE-omega K59E (synthetic construct, UniProt Q56830 SEQ:41-724, K59E)
Assay: one_hybrid; versus canonical CBX8 TALE
Conditions: tags: N-terminal FLAG-NLS, C-terminal RNAP omega; dsDNA, one strand shown

## TTCAGGAGGGCTTCGGC
  binding signal: 2 fold decrease
